Our source for the Percent Effect values is ChEMBL document CHEMBL3988442, “University of Dundee, Small-Polar-MMV Screening Library” (2021).

The target of test [1] is T1, Aspartate--tRNA(Asp/Asn) ligase (Mycobacterium tuberculosis (strain ATCC 25618 / H37Rv)) (UniProt P9WFW3). Also: in the data most compounds retested in dose-response had high values.
T1 sequence (whole entry): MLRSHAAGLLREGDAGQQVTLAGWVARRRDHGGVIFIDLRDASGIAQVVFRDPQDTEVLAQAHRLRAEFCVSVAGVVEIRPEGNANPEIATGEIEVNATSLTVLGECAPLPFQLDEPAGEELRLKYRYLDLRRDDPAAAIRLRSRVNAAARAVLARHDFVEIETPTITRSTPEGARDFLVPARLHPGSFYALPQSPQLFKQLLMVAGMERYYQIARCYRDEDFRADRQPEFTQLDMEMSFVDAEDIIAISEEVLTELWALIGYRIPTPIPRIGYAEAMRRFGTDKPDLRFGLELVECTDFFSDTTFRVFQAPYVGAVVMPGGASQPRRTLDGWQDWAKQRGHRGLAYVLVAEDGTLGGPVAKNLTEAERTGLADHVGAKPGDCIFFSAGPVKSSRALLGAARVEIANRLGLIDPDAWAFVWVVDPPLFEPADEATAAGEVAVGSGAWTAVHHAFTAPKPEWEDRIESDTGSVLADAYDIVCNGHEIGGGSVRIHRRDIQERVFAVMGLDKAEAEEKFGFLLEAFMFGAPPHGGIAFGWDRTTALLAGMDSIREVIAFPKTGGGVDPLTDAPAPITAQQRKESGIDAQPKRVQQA
In words: Assay for Asp RNA synthetase-1 from Mycobacterium tuberculosis. The following applies: 30 µM. Format: functional. On the set-up: scale not given: direction of the effect not stated beside the values.

The target in test [2] is Shiga toxin 2 (Escherichia coli O157:H7) (UniProt P09385+P09386). In words: E. coli 0.157:H7 Shiga Toxin SOP - stx2 screening assay. Format: functional. On the set-up: scale not given: direction of the effect not stated beside the values. The following applies: 30 µM.

SMILES strings stand for the structures.

For the molecule `CCn1c(NCc2ccco2)nc2c(C)nn(C)c2c1=O`, the Percent Effect in test [1] is -3.66%; in test [2], -41.1%.
Turning to `Cc1cnn(CC2CCCN2CC(=O)N(C)CCC#N)c1` (centres undefined), the Percent Effect is -0.546% in test [1] and -11.9% in test [2].
For `CO[C@H]1CCN(C(=O)Cc2ccccn2)[C@H]1Cc1ccncc1`, the Percent Effect in test [1] is 3.54%; in test [2], -1.46%.
`CN(C)CC(=O)N1CCC2(CCN(Cc3ccccn3)C2=O)C1` (centres undefined): the values for the Percent Effect in test [1] and in test [2] were -3.07% and 9.53%, respectively.
Take `CC(C)(C)c1cc(CN2CC[C@@H](NC(=O)c3cccnc3)[C@H](O)C2)n[nH]1`: the figures for the Percent Effect in test [1] and in test [2] were -4.62% and 14.9%, respectively.
As to `Cc1noc(CN2Cc3ccccc3CC2c2nnc(C)o2)n1` (centres undefined), the results for the Percent Effect in test [1] and in test [2] were -2.54% and -7.76%, respectively.
The matching figures for `Brc1cc2c(cc1CN1CCC(N3CCCCC3)CC1)OCCO2`: -2.09% and -51.2%.
Take `COCCc1noc(CN2CCCC2c2c(C)nn(C)c2C)n1` (centres undefined): the Percent Effect in test [1] was -7.13%; in test [2], 10.3%.
With `Cc1csc(N2CCN(CCc3ccccn3)CC2C)n1` (centres undefined), the Percent Effect was -6.27% in test [1] and -7.75% in test [2].
The corresponding values for `Cc1nnc2n1CCN(C(=O)c1cc(Cl)c(Cl)n1C)C2` are -1.68% and 8.23%.
For `Cc1nn(C)c(C)c1-c1cncc(C2CCN(S(C)(=O)=O)CC2)n1`, the figures for the Percent Effect in test [1] and in test [2] were -2.63% and -8.32%, respectively.
For the molecule `O=c1n(CCSCc2ccccc2F)nc2ccccn12`, the Percent Effect in test [1] came out at 0.461%; in test [2], 20.1%.
In the case of `CSCCCNC(=O)Nc1cccc(-c2nccn2C)c1`, the Percent Effect in test [1] was -3.93%; in test [2] it was -93.1%.
Regarding `CS(=O)(=O)NCC1CCCN(C(=O)COCC(F)(F)F)C1` (centres undefined), the Percent Effect in test [1] was -4.43%; in test [2], -24%.
Take `NC(=O)c1ccc(CN2CCCC(O)C2)cc1` (centres undefined): the Percent Effect in test [1] is -3.73%; in test [2], -9.74%.
On to `CCOCCCNc1nc(O)cc(C2CC(=O)N(C)C2)n1` (centres undefined), for which the Percent Effect in test [1] was -1.77%; in test [2], -22.7%.
With `O=C(C1CCC1)N1CCN(C(=O)c2cnccn2)[C@H]2CS(=O)(=O)C[C@H]21`, the Percent Effect in test [1] is -2.93%; in test [2] it was -12.2%.
